This is an account of results in PubChem BioAssay (EPA / NIEHS).

Values joined by “and” are separate entries in the source; they are usually repeats but may differ in a detail not shown here. Equal entries are not always repeated. Some compounds were tested as several samples or in several runs, with calls that do not always agree. Active and inactive are the calls of the source. How the source made its calls: active means hit-call score of the fitted dose curve at least 0.9, where 1 is the maximum; inactive means score below 0.9.

Read-out in assay [1]: Intercellular Adhesion Molecule 1 (ICAM1), ICAM1 (gene 3383)
Description: BSK_BE3C_ICAM1: BioMAP Diversity Plus: BE3C Assay for Intercellular Adhesion Molecule 1 (ICAM1) Biomarker Activity (AID 2284278).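 On outcome: cell-surface ICAM-1 protein level quantified by ELISA.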 The conditions noted are these: primary human bronchial epithelial cells. The method, boiled down: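 Primary human bronchial epithelial cells were exposed to compound for 24 h, after which cell-surface ICAM-1 was quantified by ELISA. Activity was fitted in the gain-of-signal direction against DMSO as negative control and baseline.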

Read-out in assay [2]: Interferon-inducible T-cell alpha chemoattractant (ITAC), CXCL11 (gene 6373)
Description: BSK_BE3C_ITAC: BioMAP Diversity Plus: BE3C Assay for Interferon-inducible T-cell alpha chemoattractant (ITAC) Biomarker Activity (AID 2284279). Particulars: primary human bronchial epithelial cells. The method, boiled down: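 ELISA for I-TAC in primary human bronchial epithelial cultures 24 h post-treatment, fitted relative to DMSO baseline in positive direction. Cytotoxicity checked in parallel cultures by sulforhodamine B protein staining.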

Read-out in assay [3]: Interleukin-8 (IL8), CXCL8 (gene 3576)
Description: BSK_BE3C_IL8: BioMAP Diversity Plus: BE3C Assay for Interleukin-8 (IL8) Biomarker Activity (AID 2284280). Particulars: primary human bronchial epithelial cells. The method, boiled down: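 ELISA read-out of IL-8 in human lung bronchial epithelial primary cell cultures, 24 h post-dosing; endpoint analysed as signal increase relative to DMSO baseline.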

Read-out in assay [4]: Epidermal growth factor receptor (EGFR), EGFR (gene 1956)
Description: BSK_BE3C_EGFR: BioMAP Diversity Plus: BE3C Assay for Epidermal growth factor receptor (EGFR) Biomarker Activity (AID 2284281). Particulars: primary human bronchial epithelial cells. The method, boiled down: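 Primary human lung bronchial epithelial cells; compound, 24 h; EGFR measured by ELISA; positive-direction fit vs DMSO baseline.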

Read-out in assay [5]: KRT18 (gene 3875)
Description: BSK_BE3C_Keratin818: BioMAP Diversity Plus: BE3C Assay for Keratin 818 Biomarker Activity (AID 2284282). The conditions noted are these: primary human bronchial epithelial cells. The method, boiled down: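 Human primary bronchial epithelial cells in the BE3C system were exposed to test chemical for 24 h, then Keratin 8/18 was quantified by ELISA. Activity was fitted in the positive direction against DMSO as negative control and baseline.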

Read-out in assay [6]: Matrix Metallopeptidase 9 (MMP9), MMP9 (gene 4318)
Description: BSK_BE3C_MMP9: BioMAP Diversity Plus: BE3C Assay for Matrix Metallopeptidase 9 (MMP9) Biomarker Activity (AID 2284283). The conditions noted are these: primary human bronchial epithelial cells. A digest of the protocol:
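MMP9 is measured by ELISA after a 24 h compound exposure of primary human bronchial epithelial cultures. Parallel SRB staining gives overt cytotoxicity. Values fitted in the positive direction against DMSO.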

Read-out in assay [7]: Plasminogen activator inhibitor-1 (PAI1), SERPINE1 (gene 5054)
Description: BSK_CASM3C_PAI1: BioMAP Diversity Plus: CASM3C Assay for Plasminogen activator inhibitor-1 (PAI1) Biomarker Activity (AID 2284284).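 Further: PAI-1 protein level measured by ELISA 24 h after dosing.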 The conditions noted are these: primary human coronary artery smooth muscle cells.

Read-out in assay [8]: Decorin, DCN (gene 1634)
Description: BSK_MyoF_Decorin: BioMAP Diversity Plus: MyoF Assay for Decorin Biomarker Activity (AID 2284265). Particulars: primary human lung fibroblasts. The method, boiled down:
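Decorin protein was quantified by ELISA 24 h after chemical addition to primary human lung fibroblasts and analysed as increase over DMSO. Cytotoxicity was tracked in parallel cultures by SRB total-protein staining read at 560 nm.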

Read-out in assay [9]: KRT18 (gene 3875)
Description: BSK_BF4T_Keratin818: BioMAP Diversity Plus: BF4T Assay for Keratin 818 Biomarker Activity (AID 2284266). Particulars: primary human bronchial epithelial cells with fibroblasts. The method, boiled down:
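Co-culture of human bronchial epithelial cells and dermal fibroblasts, chemical exposure 24 h. Keratin 8/18 measured by ELISA; positive-direction fit vs DMSO. SRB total protein run in parallel cultures for cytotoxicity.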

Assay [10] in a line: BSK_MyoF_SRB: Viability Assessment in the BioMAP Diversity Plus: MyoF Assay (AID 2284267).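 Further: total protein by SRB absorbance in parallel cultures as cytotoxicity measure; cells assessed 24 h after compound addition.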 The conditions noted are these: primary human lung fibroblasts. A digest of the protocol: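 Human lung fibroblasts dosed with chemical and assessed 24 h later for overt cytotoxicity in parallel cultures. Total protein quantified by sulforhodamine B staining (0.1% SRB after 10% TCA fixation), read at 560 nm, analysed in positive direction versus DMSO baseline.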

Read-out in assay [11]: Matrix Metallopeptidase 1 (MMP1), MMP1 (gene 4312)
Description: BSK_MyoF_MMP1: BioMAP Diversity Plus: MyoF Assay for Matrix Metallopeptidase 1 (MMP1) Biomarker Activity (AID 2284268). The conditions noted are these: primary human lung fibroblasts. The method, boiled down:
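Human lung fibroblasts (MyoF system) exposed to chemical for 24 h in 96-well format; MMP1 biomarker quantified by ELISA, with activity fitted in the positive direction relative to DMSO baseline.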

Read-out in assay [12]: TIMP metallopeptidase inhibitor 1 (TIMP1), TIMP1 (gene 7076)
Description: BSK_MyoF_TIMP1: BioMAP Diversity Plus: MyoF Assay for TIMP metallopeptidase inhibitor 1 (TIMP1) Biomarker Activity (AID 2284269). Particulars: primary human lung fibroblasts. A digest of the protocol:
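ELISA quantified TIMP-1 levels after 24 h dosing of primary human lung fibroblasts, with DMSO as baseline. Parallel SRB total protein staining (0.1% SRB after TCA fixation, 560 nm) flagged overt cytotoxicity.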

Read-out in assay [13]: Matrix Metallopeptidase 3 (MMP3), MMP3 (gene 4314)
Description: BSK_BF4T_MMP3: BioMAP Diversity Plus: BF4T Assay for Matrix Metallopeptidase 3 (MMP3) Biomarker Activity (AID 2284271). Particulars: primary human bronchial epithelial cells with fibroblasts. A digest of the protocol:
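Co-culture of human bronchial epithelial cells and dermal fibroblasts dosed 24 h; MMP-3 measured by ELISA, positive-direction fit versus DMSO. Cytotoxicity tracked by SRB total-protein staining (560 nm) in parallel cultures.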

Read-out in assay [14]: Tissue plasminogen activator (tPA), PLAT (gene 5327)
Description: BSK_BF4T_tPA: BioMAP Diversity Plus: BF4T Assay for Tissue plasminogen activator (tPA) Biomarker Activity (AID 2284272). Particulars: primary human bronchial epithelial cells with fibroblasts. A digest of the protocol: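 tPA level quantified by ELISA at 24 h post-treatment in bronchial epithelial/dermal fibroblast co-cultures, gain of signal scored against DMSO baseline. Parallel cultures stained with 0.1% SRB (560 nm) to flag overt cytotoxicity.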

Read-out in assay [15]: Matrix Metallopeptidase 9 (MMP9), MMP9 (gene 4318)
Description: BSK_BF4T_MMP9: BioMAP Diversity Plus: BF4T Assay for Matrix Metallopeptidase 9 (MMP9) Biomarker Activity (AID 2284276). The conditions noted are these: primary human bronchial epithelial cells with fibroblasts. The method, boiled down: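 Co-culture of human bronchial epithelial cells and dermal fibroblasts dosed for 24 h; MMP-9 quantified by ELISA and fitted upward versus DMSO. Cytotoxicity monitored in parallel cultures by SRB total-protein staining at the biomarker time point.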

Read-out in assay [16]: urokinase Plasminogen Activator (uPA), PLAU (gene 5328)
Description: BSK_BF4T_uPA: BioMAP Diversity Plus: BF4T Assay for urokinase Plasminogen Activator (uPA) Biomarker Activity (AID 2284275). Particulars: primary human bronchial epithelial cells with fibroblasts. The method, boiled down:
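Co-culture of human bronchial epithelial cells and dermal fibroblasts; uPA quantified by ELISA 24 hours after dosing, fitted relative to DMSO. Parallel SRB total-protein staining assessed overt cytotoxicity.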

Read-out in assay [17]: Interleukin-8 (IL8), CXCL8 (gene 3576)
Description: BSK_IMphg_IL8: BioMAP Diversity Plus: IMphg Assay for Interleukin-8 (IL8) Biomarker Activity (AID 2284277). Particulars: primary human endothelial cells with macrophages. A digest of the protocol:
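Co-culture of human venular endothelial cells and macrophages exposed to chemicals for 24 h; IL-8 quantified by ELISA and compared against the DMSO baseline, with SRB total-protein staining in parallel cultures for cytotoxicity.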

Turning to `CCCCC(CC)COP(=O)(O)OCC(CC)CCCC` (centres undefined), the AC50 in assay [1] was 29 µM (active); in assay [2], 28.9 µM (active); in assay [4], 26.3 µM (active) and 20 µM (active); in assay [6] it was 29.6 µM (active). Moreover, the outcome in [1], in assay [3], in assay [5], in assay [6] and in assay [7] was inactive.
Take `O=S(=O)(OCCOC(F)(F)F)C(F)(F)F`: the outcome in assay [8], in assay [9], in [10], in assay [11], in assay [12] and in assay [13] was inactive. In addition, the result in assay [14], in [15], in assay [1], in assay [3], in [4] and in [5] was inactive. For the same compound, the outcome in assay [6] and in assay [7] was inactive.
Turning to `CS(C)(=O)=O`, the result in [8], in [10], in [11] and in assay [12] was inactive.
In the case of `CC(C)(C)C(=O)CC(=O)C(F)(F)C(F)(F)C(F)(F)F`, the result in assay [8], in [9], in [10], in [11], in [12] and in assay [13] was inactive. Moreover, the outcome in [14], in [15], in assay [1], in assay [3], in [4] and in [5] was inactive. Also, the result in [6] and in assay [7] was inactive.
In the case of `FC(F)(F)C(F)(F)C(F)(F)N(C(F)(F)C(F)(F)C(F)(F)F)C(F)(F)C(F)(F)C(F)(F)F`, the outcome in [8], in assay [9], in assay [10], in assay [11], in assay [12] and in [13] was inactive. Besides, the result in assay [14], in assay [16], in [15], in [1], in [2] and in [3] was inactive. Besides, the outcome in assay [4], in [5], in assay [6] and in assay [7] was inactive.
With `O=C(O)C(F)(F)C(F)(F)F`, the result in assay [8], in assay [9], in assay [10], in assay [11], in assay [12] and in assay [13] was inactive. Moreover, the result in assay [14], in [15], in assay [17], in [1], in assay [2] and in assay [3] was inactive. For the same compound, the outcome in assay [4], in assay [5], in assay [6] and in assay [7] was inactive. Besides, the AC50 in assay [3] was 26.1 µM (active).
